# Experimental data reported in ChEMBL document CHEMBL1961873, “Compounds: GSK PKIS; Assays: Nanosyn kinase panel” (2012).
# Columns and labels:
# [1] = molecular target: Tyrosine-protein kinase SYK (Homo sapiens) (UniProt P43405); conditions: at 1 µM
# [2] = molecular target: T1, Tyrosine-protein kinase Tec (Homo sapiens) (UniProt P42680); conditions: at 0.1 µM
# T1 sequence (whole entry): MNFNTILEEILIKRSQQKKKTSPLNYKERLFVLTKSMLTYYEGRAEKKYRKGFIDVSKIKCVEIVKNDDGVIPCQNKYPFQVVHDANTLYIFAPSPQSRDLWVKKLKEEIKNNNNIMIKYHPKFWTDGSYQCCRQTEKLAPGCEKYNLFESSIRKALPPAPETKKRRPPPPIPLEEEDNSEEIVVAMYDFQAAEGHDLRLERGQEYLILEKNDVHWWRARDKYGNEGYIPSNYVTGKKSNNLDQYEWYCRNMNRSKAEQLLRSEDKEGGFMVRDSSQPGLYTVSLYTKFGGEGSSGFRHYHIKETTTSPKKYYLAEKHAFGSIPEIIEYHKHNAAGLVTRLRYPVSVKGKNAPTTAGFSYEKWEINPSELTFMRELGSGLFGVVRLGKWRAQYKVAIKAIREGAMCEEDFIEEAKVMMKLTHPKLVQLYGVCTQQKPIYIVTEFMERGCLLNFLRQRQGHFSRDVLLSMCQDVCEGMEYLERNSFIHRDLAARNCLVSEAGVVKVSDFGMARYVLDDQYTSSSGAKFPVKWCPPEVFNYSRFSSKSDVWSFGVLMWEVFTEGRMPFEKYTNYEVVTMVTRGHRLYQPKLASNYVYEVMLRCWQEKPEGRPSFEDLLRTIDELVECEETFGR
# [3] = molecular target: T1, Tyrosine-protein kinase Tec (Homo sapiens); conditions: at 1 µM
# [4] = molecular target: Angiopoietin-1 receptor (Homo sapiens) (UniProt Q02763); conditions: at 0.1 µM
# [5] = molecular target: Angiopoietin-1 receptor (Homo sapiens) (UniProt Q02763); conditions: at 1 µM
# [6] = molecular target: T2, Non-receptor tyrosine-protein kinase TNK1 (Homo sapiens) (UniProt Q13470); conditions: at 0.1 µM
# T2 sequence (whole entry): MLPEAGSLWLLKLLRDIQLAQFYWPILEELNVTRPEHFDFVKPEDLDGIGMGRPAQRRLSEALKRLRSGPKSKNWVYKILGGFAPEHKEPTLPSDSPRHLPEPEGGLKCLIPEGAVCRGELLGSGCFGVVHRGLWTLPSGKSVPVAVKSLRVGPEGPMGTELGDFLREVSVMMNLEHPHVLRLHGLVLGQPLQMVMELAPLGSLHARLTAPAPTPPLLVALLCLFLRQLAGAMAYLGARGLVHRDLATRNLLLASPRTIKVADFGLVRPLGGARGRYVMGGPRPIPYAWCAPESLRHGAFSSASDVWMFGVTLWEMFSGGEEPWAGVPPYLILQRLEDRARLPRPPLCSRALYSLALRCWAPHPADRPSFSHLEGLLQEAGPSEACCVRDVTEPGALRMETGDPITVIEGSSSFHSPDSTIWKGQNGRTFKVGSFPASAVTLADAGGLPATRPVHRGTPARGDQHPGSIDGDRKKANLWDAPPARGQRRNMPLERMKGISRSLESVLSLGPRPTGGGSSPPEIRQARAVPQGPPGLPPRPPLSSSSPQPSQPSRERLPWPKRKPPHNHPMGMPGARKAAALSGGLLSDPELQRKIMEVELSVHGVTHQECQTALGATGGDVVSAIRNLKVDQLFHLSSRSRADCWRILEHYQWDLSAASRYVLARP
# [7] = molecular target: T2, Non-receptor tyrosine-protein kinase TNK1 (Homo sapiens); conditions: at 1 µM
# [8] = molecular target: Activated CDC42 kinase 1 (Homo sapiens) (UniProt Q07912); conditions: at 0.1 µM
# [9] = molecular target: Activated CDC42 kinase 1 (Homo sapiens) (UniProt Q07912); conditions: at 1 µM
# [10] = molecular target: High affinity nerve growth factor receptor (Homo sapiens) (UniProt P04629); conditions: at 0.1 µM;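 note: each value is a mean of replicate percent inhibition readings against TRKA kinase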
# Chain of High affinity nerve growth factor receptor (Homo sapiens) (P04629 33-796 limits assumed): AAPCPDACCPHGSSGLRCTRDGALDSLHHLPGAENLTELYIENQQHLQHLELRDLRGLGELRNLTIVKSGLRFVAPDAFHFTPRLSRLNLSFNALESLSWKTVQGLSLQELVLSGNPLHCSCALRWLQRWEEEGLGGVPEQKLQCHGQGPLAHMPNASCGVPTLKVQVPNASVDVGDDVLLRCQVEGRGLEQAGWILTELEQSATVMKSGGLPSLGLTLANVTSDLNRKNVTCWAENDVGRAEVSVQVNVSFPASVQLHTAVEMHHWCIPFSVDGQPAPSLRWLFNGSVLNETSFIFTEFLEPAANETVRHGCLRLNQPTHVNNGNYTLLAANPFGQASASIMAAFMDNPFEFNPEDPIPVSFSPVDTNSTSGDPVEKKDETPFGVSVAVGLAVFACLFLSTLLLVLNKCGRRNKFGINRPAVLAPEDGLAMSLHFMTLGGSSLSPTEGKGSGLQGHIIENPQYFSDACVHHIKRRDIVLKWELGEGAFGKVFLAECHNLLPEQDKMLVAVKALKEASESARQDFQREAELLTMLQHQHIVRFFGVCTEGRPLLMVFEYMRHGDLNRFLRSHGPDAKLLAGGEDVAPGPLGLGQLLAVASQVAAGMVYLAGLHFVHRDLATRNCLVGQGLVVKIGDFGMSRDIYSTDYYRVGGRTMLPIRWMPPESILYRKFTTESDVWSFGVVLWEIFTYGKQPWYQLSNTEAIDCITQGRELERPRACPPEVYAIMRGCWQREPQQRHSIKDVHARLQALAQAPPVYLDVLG
# Chain of Angiopoietin-1 receptor (Homo sapiens) (Q02763 whole entry): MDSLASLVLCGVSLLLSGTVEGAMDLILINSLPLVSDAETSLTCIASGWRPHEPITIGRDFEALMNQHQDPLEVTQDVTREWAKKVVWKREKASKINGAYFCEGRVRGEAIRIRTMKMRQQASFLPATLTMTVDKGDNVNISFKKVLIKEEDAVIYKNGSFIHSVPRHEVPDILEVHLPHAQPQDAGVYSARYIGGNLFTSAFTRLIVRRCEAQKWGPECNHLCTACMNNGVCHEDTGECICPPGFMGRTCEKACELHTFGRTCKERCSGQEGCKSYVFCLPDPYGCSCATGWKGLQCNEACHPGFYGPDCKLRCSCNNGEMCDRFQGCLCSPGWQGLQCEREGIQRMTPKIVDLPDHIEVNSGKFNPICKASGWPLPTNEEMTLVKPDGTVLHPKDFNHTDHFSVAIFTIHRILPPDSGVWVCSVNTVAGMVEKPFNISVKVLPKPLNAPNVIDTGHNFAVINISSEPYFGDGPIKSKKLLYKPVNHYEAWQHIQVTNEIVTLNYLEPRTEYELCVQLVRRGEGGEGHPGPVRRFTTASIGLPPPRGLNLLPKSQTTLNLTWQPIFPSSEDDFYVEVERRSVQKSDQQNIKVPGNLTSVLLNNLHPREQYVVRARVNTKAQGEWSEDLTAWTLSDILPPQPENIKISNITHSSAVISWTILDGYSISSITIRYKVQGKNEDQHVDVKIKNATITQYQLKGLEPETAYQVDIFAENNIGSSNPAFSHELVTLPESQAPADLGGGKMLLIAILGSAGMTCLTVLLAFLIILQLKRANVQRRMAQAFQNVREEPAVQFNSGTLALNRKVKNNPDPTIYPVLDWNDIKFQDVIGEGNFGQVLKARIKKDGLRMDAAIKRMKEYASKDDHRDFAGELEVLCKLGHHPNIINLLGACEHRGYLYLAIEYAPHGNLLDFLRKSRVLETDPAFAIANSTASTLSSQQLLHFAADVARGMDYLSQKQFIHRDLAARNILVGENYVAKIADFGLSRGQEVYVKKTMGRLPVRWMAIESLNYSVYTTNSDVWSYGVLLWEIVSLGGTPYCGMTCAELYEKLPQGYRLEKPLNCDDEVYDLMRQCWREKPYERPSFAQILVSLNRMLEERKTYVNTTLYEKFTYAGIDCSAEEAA
# Chain of Activated CDC42 kinase 1 (Homo sapiens) (Q07912 whole entry, looked up): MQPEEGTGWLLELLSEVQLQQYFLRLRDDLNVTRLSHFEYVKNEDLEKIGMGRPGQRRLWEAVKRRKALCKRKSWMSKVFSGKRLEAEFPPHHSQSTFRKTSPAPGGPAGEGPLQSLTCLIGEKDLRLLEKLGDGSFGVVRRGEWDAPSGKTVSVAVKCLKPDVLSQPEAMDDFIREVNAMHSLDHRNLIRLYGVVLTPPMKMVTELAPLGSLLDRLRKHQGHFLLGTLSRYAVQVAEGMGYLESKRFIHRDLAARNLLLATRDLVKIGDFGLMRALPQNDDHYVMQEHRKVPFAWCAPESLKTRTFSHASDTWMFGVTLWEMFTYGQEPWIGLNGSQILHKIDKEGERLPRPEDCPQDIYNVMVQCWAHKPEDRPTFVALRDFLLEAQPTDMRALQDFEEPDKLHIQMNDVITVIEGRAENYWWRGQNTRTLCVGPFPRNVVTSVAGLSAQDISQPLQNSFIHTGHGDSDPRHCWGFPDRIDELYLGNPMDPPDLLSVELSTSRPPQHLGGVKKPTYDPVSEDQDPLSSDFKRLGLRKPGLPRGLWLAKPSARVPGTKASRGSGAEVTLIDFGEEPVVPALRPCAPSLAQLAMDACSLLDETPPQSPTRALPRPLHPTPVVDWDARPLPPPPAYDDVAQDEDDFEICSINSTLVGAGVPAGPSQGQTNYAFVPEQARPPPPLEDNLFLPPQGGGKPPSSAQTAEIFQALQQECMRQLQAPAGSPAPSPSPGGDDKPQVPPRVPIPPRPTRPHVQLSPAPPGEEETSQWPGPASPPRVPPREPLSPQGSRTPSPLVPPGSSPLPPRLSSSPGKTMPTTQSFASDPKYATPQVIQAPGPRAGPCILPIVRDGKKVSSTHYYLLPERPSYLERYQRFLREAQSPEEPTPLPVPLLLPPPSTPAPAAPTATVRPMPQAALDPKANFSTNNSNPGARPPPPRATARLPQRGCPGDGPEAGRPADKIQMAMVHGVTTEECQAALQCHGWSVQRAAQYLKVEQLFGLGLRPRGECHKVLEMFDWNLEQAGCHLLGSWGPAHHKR
Structure (SMILES),inhibition [1] [%],inhibition [2] [%],inhibition [3] [%],inhibition [4] [%],inhibition [5] [%],inhibition [6] [%],inhibition [7] [%],inhibition [8] [%],inhibition [9] [%],inhibition [10] [%]
CCn1c(-c2nonc2N)nc2c(C#CC(C)(C)O)ncc(OC[C@@H]3CCCN3)c21,-4.11,0.03,1.67,-0.35,4.39,2.04,1.67,-0.73,-0.46,-2.99
CCn1c(-c2nonc2N)nc2c(C#CC(C)(C)O)ncc(OCC3CCNCC3)c21,-0.6,-0.71,0.43,0.65,3.85,1.75,10.6,0.81,1.2,3.1
Nc1nonc1-c1nc2cnccc2n1C1CCCCC1,-0.01,-0.6,1.22,1.78,3.18,-1.33,20.8,-1.67,-1.55,-1.55
NC(=O)c1sc(-n2cnc3cc(C(F)(F)F)ccc32)cc1OCc1ccccc1Br,1.46,1.68,3.28,2.07,3.72,1.72,5.51,0.49,1.45,-0.62
COc1cccc(COc2cc(-n3cnc4ccccc43)sc2C(N)=O)c1,-4.12,-0.82,0.59,-1.48,3.47,0.87,12.1,-0.46,0.57,-2.49
COc1cccc(-n2ncc3c(N/N=C/c4ccncc4)ncnc32)c1,9.95,6.13,17.2,6.02,37.5,10.1,52.3,2.06,9.3,3.46
NS(=O)(=O)c1ccc(-c2ccc3c(NC(=O)C4CC4)n[nH]c3c2)cc1,-2.49,4.93,10.3,1.08,6.97,2.11,4.7,1.28,1.95,3.82
Cc1cc(-c2ccco2)cc(C)c1/C=C/c1cncc(-c2nn[nH]n2)c1,-0.41,-0.18,4.27,2.4,5.27,14.2,75.2,0.58,3.5,-2.1
CCn1c(-c2nonc2N)nc2c(C#CCN)ncc(OCCCN)c21,-0.1,-2.6,-1.5,0.84,-0.39,2.24,10.6,-0.12,0.81,-3.88
COc1cc(C=NNc2ncnc3c2cnn3Cc2ccccc2)ccc1O,-4.26,-0.99,16.4,3.65,31.7,–,-2.22,-1.7,0.03,-2.9
Fc1ccc(-c2ncn(C3CCNCC3)c2-c2ccnc(Oc3ccccc3)n2)cc1,0.47,-3.67,-1.69,-0.49,1.7,0.27,1.01,-0.4,0.06,1.92
NS(=O)(=O)c1ccc(N/C=C2\C(=O)Nc3ccc4ncsc4c32)cc1,-8.48,1.96,10.6,0.38,10.4,6.89,37.8,0.75,1.83,9.04
CCn1c(-c2nonc2N)nc2c(C#CC(C)(C)O)nc(O[C@@H](CN)c3ccccc3)cc21,0.56,0.79,5.82,2.63,11.4,-3.17,-3.26,-0.88,-1.74,-3.19
COc1cc2c(cc1Nc1nc(Nc3ccsc3C(N)=O)c3cc[nH]c3n1)N(C(=O)CN(C)C)CCC2,11.2,-0.19,4.36,6.04,10.5,32.3,80.2,0.24,13.2,–
